Hits are enriched below; roughly 7.9% of the tested compounds scored in any of these assays.
KB-3-1 cytotox: KB-3-1 parental cell cytotoxicity; KB-3-1 viability, CellTiter-Glo ATP luminescence, 72 h; Potency, µM (top dose mostly 46.1 µM), hits mostly cytotoxic; 400,000 compounds, 1.4% hits; AID 1347075; note: % is set by controls: 0 for no effect and ±100 for the full control effect; nearly all actives have a fitted effect of over 60% in size
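Viability of parental KB-3-1 cells, measured by CellTiter-Glo luminescence, followed a 72 h incubation at 37 °C with pinned compounds in phenol-red-free DMEM containing 10% FBS.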
HT1080 IDH1KD tx: kills HT-1080 cells with IDH1 knockdown | HT-1080 IDH1 knockdown viability, ATP luminescence, 48 h | Potency, µM (highest dose often 46.1 µM), for inactives: at the highest dose activity, negative = toxicity, actives largely listed as cytotoxic | 360,000 compounds, 2% hits;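 note: 0% = DMSO wells and -100% = cell-free medium wells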
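HT-1080-IDH1KD cells (IDH1 knocked down), 750/well in RPMI with 5% FBS, treated with compound 48 h at 37 degrees C. Viability by CellTiter-Glo luminescence, normalised to DMSO and no-cell wells; concentration-response curves classed.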
HT1080-NT tox: kills 2HG-producing HT-1080-NT fibrosarcoma cells. Potency, µM (series often up to 46.1 µM), for inactives: at the top dose activity, negative = less viability, most hits filed as cytotoxic. HT-1080-NT fibrosarcoma viability, CellTiter-Glo ATP luminescence, 48 h. 360,000 compounds, 1.6% hits;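 note: NT is the 2HG producing partner of a matched IDH1 knockdown line; 0% = DMSO-treated cells and -100% = media-only wells without cells; nearly all actives have a fitted effect of over 55% in size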
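Luminescent CellTiter-Glo readout after 48 hours of compound exposure at 37 degrees C defined viability of HT-1080-NT cells. Activity was normalized to DMSO wells and cell-free media wells; concentration-response curves were fitted and assigned curve classes.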
KB-V1 MDR tox: kills drug-selected multidrug resistant KB-V1 cells. KB-V1 MDR cells viability, CellTiter-Glo, 72 h. 400,000 compounds, 3.4% hits. Potency, µM (titrated, usually from 46.1 µM), actives largely listed as cytotoxic; note: % is set by controls: 0 for no effect and ±100 for the full control effect; nearly all actives have a fitted effect of over 60% in size
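KB-V1 MDR subline cells in DMEM (phenol-red free, 10% FBS) exposed to compounds in qHTS concentration series for 72 h at 37 degrees C. Viability read by CellTiter-Glo luminescence; concentration-effect curves fitted after normalization and correction.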
MCF10A rerep: DNA re-replication induction in MCF 10a cells | MCF 10A DNA re-replication, Hoechst nuclear intensity, 48 h | Potency, µM (highest dose often 46.1 µM), for inactives: at the top dose activity, positive = re-replication, usual class: activators | 350,000 compounds, 2.9% hits; note: % of control where 0% means no effect; nearly all actives have a fitted effect of over 50% in size
SW480 rerep: inducers of DNA re-replication in SW480 colon cancer cells | 340,000 compounds, 1.8% hits | SW480 DNA re-replication, Hoechst DNA content imaging, 48 h | Potency, µM (highest dose often 46.1 µM), without a hit: at the top dose re-replication activation, actives largely listed as activators; note: % of control where 0% means no effect; nearly all actives have a fitted effect of over 55% in size
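Quantitative HTS format with DMSO vehicle controls; 48 hr drug incubation at 37 C, then 40 min Hoechst staining and scanning imager measurement at 405 nm excitation.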
An asterisk follows results filed as active; i = inactive; ? = inconclusive; / = no result given. Calls come from the whole dose curve; as a rule, active = well fitted curve in the direction sought with a large enough effect; inconclusive = small, poorly fitted or top-dose-only effect, or another doubt; inactive = no such curve, though single readings can be large; an effect the other way counts as inactive or inconclusive. Potency is the fitted concentration of half-maximal effect.

SMILES | KB-3-1 cytotox | HT1080 IDH1KD tx | HT1080-NT tox | KB-V1 MDR tox | MCF10A rerep | SW480 rerep
O=C(O)CCCCNCc1ccccc1 | i | -1.7% | 7.9% | i | -4.5% | -1.1%
FC(F)(F)C(Cl)Br (centres undefined) | / | / | / | / | 0.0% | -6.3%
CCOc1ccc(Cn2c3ccc(OC)cc3c3nc4ccccc4nc32)cc1OC | i | ? | -29.8% | i | 7.31µM* | ?
CN(C)c1ccc(C=Cc2nccc3ccccc23)cc1 | 9.2µM* | 20.6µM* | ? | i | / | /
CCOC(=O)c1ccc(Oc2nc(C)nc3c2oc2ccccc23)cc1 | i | / | / | ? | / | /
CCOc1ccc(Oc2cc(NC(=O)c3ccco3)cc([N+](=O)[O-])c2)cc1 | i | -6.6% | -6.3% | i | ? | 5.2%
COc1ccccc1-c1nnc(C2CCN(S(=O)(=O)c3ccc(F)c(C)c3)CC2)o1 | i | / | / | i | / | /
CCCCN(CC)CCNC(=O)c1ccc2c(Cl)c3c(nc2c1)CCC3 | i | 23.1µM* | 20.6µM* | i | 0.3% | 0.9%
COc1ccccc1CNS(=O)(=O)c1ccc2[nH]c3c(c2c1)CCCCC3 | i | / | / | i | / | /
CCCCCN(C(=O)CCC(=O)OCc1ccccc1F)c1c(N)n(CCCC)c(=O)[nH]c1=O | ? | 1.2% | -1.0% | i | 3.4% | -0.5%
CC(C)OC(=S)N/C(=N\S(=O)(=O)c1ccccc1)c1ccccc1 | i | 8.91µM* | 7.08µM* | i | 14.7% | 16.6%
Cc1cccc(Oc2nc3c(C)cccn3c(=O)c2/C=C(\C#N)c2nc3ccccc3[nH]2)c1 | i | / | / | i | / | /
FC(F)(F)c1ccc(C2=Nc3ccccc3NC(c3cccs3)=N2)cc1 | i | / | / | i | / | /
COc1ccc(C(=O)/C=C/c2cn(CC(O)CN3CCOCC3)c3ccccc23)cc1 (centres undefined) | i | ? | ? | i | 14.6µM* | 14.6µM*
O=C(c1ccco1)N1CCCC(c2nc(-c3ccc(S(=O)(=O)NCc4ccccc4)cc3)no2)C1 (centres undefined) | i | ? | ? | i | 18.4µM* | 10.1%
COc1ccc(C2C(=O)N(C3CCCCC3)CC(=O)N2C2CCCC2)cc1 (centres undefined) | i | -16.4% | 6.3% | 2.59µM* | 1.3% | 8.7%
CC(Oc1ccccc1)C(=O)Nc1ccc(C(=O)OCc2cc(=O)n3ccsc3n2)cc1 (centres undefined) | i | / | / | i | / | /
CC1(C)CC(=O)c2c(oc3c(Cl)cc(NS(=O)(=O)c4ccc(Cl)cc4)cc23)C1 | i | / | / | i | / | /
C=CCCC1CN(CCCC)S(=O)(=O)c2c(F)cccc2O1 (centres undefined) | i | -1.9% | 8.5% | i | 2.5% | 25.7%
O=C(c1ccc(Cl)cc1)c1cc([N+](=O)[O-])ccc1N1CCOCC1 | ? | 1.16µM* | 1.46µM* | 1.84µM* | ? | 0.651µM*
CC1CN(CC(O)COC(c2ccccc2)c2ccccc2)CC(C)O1 (centres undefined) | i | 10.2% | -2.3% | 20.6µM* | ? | ?
COc1cccc(NC(=O)N(C)C[C@H]2OCc3cnnn3CCCC(=O)N([C@H](C)CO)C[C@@H]2C)c1 | i | 1.3% | 4.1% | i | / | /
CCCC(NC(=O)C(C)N1CCN(S(=O)(=O)c2ccccc2)CC1)c1ccccc1 (centres undefined) | i | 9.1% | 2.2% | 7.31µM* | 0.3% | -2.5%
COc1ccc(NC(=O)CSc2ccc3c4c(cccc24)C(=O)c2ccccc2-3)cc1 | ? | ? | ? | ? | 2.59µM* | 11.6µM*
Cc1nc2sccn2c(=O)c1CCN1CCC(=C(c2ccc(F)cc2)c2ccc(F)cc2)CC1 | i | ? | ? | ? | 2.06µM* | ?
SMILES | KB-3-1 cytotox | HT1080 IDH1KD tx | HT1080-NT tox | KB-V1 MDR tox | MCF10A rerep | SW480 rerep
CCOc1ccc(NC(=O)CC2C(=O)N(c3cccc(C)c3)C(=O)N2CCC2=CCCCC2)cc1 (centres undefined) | i | / | / | ? | / | /
CCc1ccc(-c2cn(-c3nc(C)cc(C)n3)c(=N)o2)cc1 | 20.6µM* | -12.7% | -28.9% | ? | 23.1µM* | -0.4%
N=c1c2ccccc2nc2n1CCCCCCCCCCC2 | i | 23.1µM* | ? | ? | ? | 6.0%
COc1cc(NC(=O)CSc2ccc(-c3sc(-c4ccccc4)nc3C)nn2)cc(OC)c1 | i | / | / | ? | / | /
CCCc1nn2c(=O)cc(COC(=O)c3ccccc3NC(=O)C3CCCCC3)nc2s1 | i | / | / | i | / | /
COc1ccc(C(=O)COc2nc(C)cc(C)c2C#N)cc1 | ? | 10.8% | -9.5% | 13µM* | 20.1% | 20.0%
C[C@H](NC(=O)c1ccccc1)C(=O)N1CCN(Cc2ccc3c(c2)OCO3)CC1 | i | 11.3% | 14.3% | i | ? | 18.5%
CC(C)c1ccc(/C=N/NC(=O)c2cc(-c3cccc([N+](=O)[O-])c3)n[nH]2)cc1 | ? | 23.1µM* | ? | i | 18.4µM* | -7.1%
CCn1c(C)cc(C(=O)COC(=O)c2ccccc2[N+](=O)[O-])c1C | i | 2.8% | -1.6% | 25.9µM* | -6.7% | -4.4%
Cc1c(C(=O)N2CCC(C)CC2)sc2ncnc(N3CCN(c4ccccc4)CC3)c12 | i | -3.6% | -0.7% | 4.61µM* | 7.8% | -6.1%
CCOc1cc(/C=C/c2ccc3cccc([N+](=O)[O-])c3n2)ccc1OCC(=O)N(C)C | ? | -15.2% | 4.5% | 18.4µM* | 28.5% | ?
C/C(=N\NC(=O)c1c([N+](=O)[O-])c(C)nn1C)c1ccc(NC(=O)C2CCCC2)cc1 | 0.461µM* | 0.326µM* | 0.461µM* | 6.51µM* | 0.411µM* | 5.8µM*
CCOc1ccc(NC(=O)CSc2nnc(-c3ccncc3)n2-c2ccccc2)cc1 | i | / | / | i | / | /
Cc1ccnc2ccc([N+](=O)[O-])cc12 | i | / | / | ? | / | /
CC(C)C1Cc2c(sc(NC(=S)NC(=O)c3ccccc3)c2C#N)CO1 (centres undefined) | i | 6.1% | 7.2% | i | 23.0% | 15.4%
COCCCN(C(C)=O)c1nc(-c2ccc(OC)cc2)cs1 | 11.6µM* | -22.5% | -29.1% | 7.31µM* | ? | ?
